Compounds with a hit are over-represented: about 7.2% of the library has one in this group of screens.
TSHR ag = activates the human thyroid stimulating hormone receptor; Potency, µM (series often up to 57.1 µM), for the others: top-dose activation, hits mostly activators; HEK293-CNG-TSHR cells (CNG channel as cAMP sensor), membrane potential dye, cAMP; 73,000 compounds, 0.48% hits; active = well fitted activation curve with a large enough effect in the main read-out, with a control signal flat, not every such curve was filed as active; inconclusive = small, poorly fitted or top-dose-only effect, or a change in a side signal; inactive = no such curve, though single readings can be large or run the other way; % of control where 0% means no effect;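 also: the control signal comes from parental cells without the receptor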
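cAMP rise detected as CNG-channel membrane depolarization by fluorescent dye (emission 590 nm), 30 min after compound, following 60 min dye loading containing 100 uM RO 20-1724 at room temperature. Cells: TSHR/CNG HEK 293, with parental CNG HEK 293 as control.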
Luciferase inh = blocks Photinus pyralis firefly luciferase activity; purified firefly luciferase, luminescence, 8 min; Potency, µM (top dose mostly 57.1 µM), inactives show at the top dose activity change, negative = inhibition, usual class: inhibitors; 72,000 compounds, 2.2% hits; AID 411; also: % is scaled to controls: 0 for no effect and ±100 for the full control effect; nearly all actives have a fitted effect of over 40% in size
Target sequence (P08659 whole entry, looked up): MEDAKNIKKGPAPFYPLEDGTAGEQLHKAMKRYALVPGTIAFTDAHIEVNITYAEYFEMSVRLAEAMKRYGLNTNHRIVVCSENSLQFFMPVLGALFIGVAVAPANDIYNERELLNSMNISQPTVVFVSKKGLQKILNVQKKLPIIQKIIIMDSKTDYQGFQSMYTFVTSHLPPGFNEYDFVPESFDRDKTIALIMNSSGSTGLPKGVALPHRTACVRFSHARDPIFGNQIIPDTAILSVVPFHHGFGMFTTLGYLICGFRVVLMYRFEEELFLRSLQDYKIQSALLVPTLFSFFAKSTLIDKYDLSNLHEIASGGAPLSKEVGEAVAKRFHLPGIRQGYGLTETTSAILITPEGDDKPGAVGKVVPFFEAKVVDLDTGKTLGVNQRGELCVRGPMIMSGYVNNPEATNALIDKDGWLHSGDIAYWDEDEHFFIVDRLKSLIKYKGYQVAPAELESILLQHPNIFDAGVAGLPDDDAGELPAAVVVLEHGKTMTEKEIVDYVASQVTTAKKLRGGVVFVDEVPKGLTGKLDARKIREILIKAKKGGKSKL
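Substrate buffer containing 10 uM ATP (pH 7.2 imidazole, Mg2+, KCl, detergent, BSA) is dispensed, compound pinned in, then luciferase/luciferin detector mix added. After 8 min at ambient temperature, light output is measured.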
Tau fil binding = tau filament binding; P10636; recombinant tau filaments, thioflavin S fluorescence, 15 h; filaments grown with octadecylsulfate alongside compound; Potency, µM (titrated, usually from 57.1 µM), without a hit: at the highest dose activity change, negative = inhibition; 71,000 compounds, 2% hits; AID 596;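 also: % is scaled to controls: 0 for no effect and ±100 for the full control effect; actives lower thioflavin S fluorescence by blocking filaments or displacing dye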
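Read-out: ThS fluorescence, 450 nm excitation/510 nm emission; lower signal marks blocked filament formation or displaced dye. Tau at 1 uM with 30 uM ODS, 10 uM ThS, 5 mM DTT, 100 mM NaCl, 10 mM HEPES pH 7.4; 15 h, 37 C.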
ERK AVP inh = blocks ERK signaling stimulated by vasopressin. 72,000 compounds, 0.99% hits. Potency, µM (top dose mostly 57.5 µM), for inactives: at the top dose activity, negative = inhibition, most hits filed as inhibitors. HEK293-V1b, vasopressin-stimulated pERK AlphaScreen; also: % is scaled to controls: 0 for no effect and ±100 for the full control effect; nearly all actives have a fitted effect of over 55% in size
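HEK293 cells stably expressing V1b receptor, preincubated 30 min at 37 °C with compound, then stimulated 5 min with 25 nM vasopressin. Phospho-ERK by AlphaScreen SureFire after 5 h RT; normalized to DMSO and vasopressin; AC50 by Hill fit.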
PK Bst = alters activity of Bacillus stearothermophilus pyruvate kinase; purified pyruvate kinase, luminescence ATP production; ribose 5-phosphate activator present at AC10; Potency, µM; 51,000 compounds, 1.2% hits; AID 361; in the data active = potency below about 11 µM; inconclusive = mostly about 12 µM to 25 µM;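 the screen sought inhibitors and activators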;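 also: scaled between full activation by ribose 5 phosphate and full inhibition by luteolin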
HEK293 cAMP ctrl = parental HEK293 cAMP activation (counter-screen) | parental HEK293 CNG cAMP sensor, membrane potential fluorescence | Potency, µM (series often up to 57.1 µM), without a hit: at the highest dose activation, most hits filed as activators | 73,000 compounds, 2.5% hits | AID 938; also: % of control where 0% means no effect; nearly all actives have a fitted effect of over 55% in size
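Parental HEK 293 cells stably expressing a cAMP-gated CNG channel were loaded with membrane potential dye containing 100 uM RO 20-1724 for 60 min. Compound added for 30 min; depolarization read as fluorescence intensity at 590 nm.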
* hit, by the source's call; [ ] = another dose, or the depositor's remark. Unless noted, calls follow the shape of the dose curve; as a rule, active = well fitted curve in the direction sought with a large enough effect; inconclusive = small, poorly fitted or top-dose-only effect, or another doubt; inactive = no such curve, though single readings can be large; an effect the other way counts as inactive or inconclusive. Potency is read from the fitted curve at half-maximal effect.

Screening [O-][n+]1onc2c1CCc1c-2nc(-c2ccccc2)n1OCc1ccccc1 returned TSHR ag inconclusive, Luciferase inh -1%, Tau fil binding -20%, ERK AVP inh -13%, PK Bst >57 and HEK293 cAMP ctrl 13µM*.
For CS(=O)(=O)N(CC(=O)O)c1ccccc1 the results were TSHR ag 2% and HEK293 cAMP ctrl 2%.
`O=C(Nc1cccc(C(F)(F)F)c1)C1CCCN1S(=O)(=O)c1cccc2cccnc12` (stereo not given) gave TSHR ag inconclusive, Luciferase inh 2%, Tau fil binding -12%, ERK AVP inh 10%, PK Bst 8.3* and HEK293 cAMP ctrl inconclusive.
Cc1nn(-c2ccccn2)c2c1-c1nc(N)ncc1CC2 was read as TSHR ag 2%, Luciferase inh 10µM*, Tau fil binding -1%, ERK AVP inh 4%, PK Bst inconclusive and HEK293 cAMP ctrl 15%.
For CCOc1cccc(-c2nnc3sc(COc4ccccc4)nn23)c1 the results were Luciferase inh 3%[25.5 µM] and PK Bst >26.
`Cc1ccc2nc(-c3ccc4c(c3)OCCO4)cc(C(=O)O)c2c1` gave TSHR ag -6%, Luciferase inh 13µM*, Tau fil binding 7%, ERK AVP inh 0%, PK Bst inconclusive and HEK293 cAMP ctrl -3%.
Screening CCC(C)C1C(C#N)=C(N)Oc2n[nH]c(-c3ccccc3)c21 (stereo not given) returned TSHR ag inconclusive, Luciferase inh 3%, Tau fil binding 30% and HEK293 cAMP ctrl 25µM*.
For Cc1ccccc1OCC(O)Cn1c(=N)n(CCN2CCOCC2)c2ccccc21 (stereo not given) the results were TSHR ag inconclusive, Luciferase inh 6%, Tau fil binding 21%, ERK AVP inh -11%, PK Bst >57 and HEK293 cAMP ctrl 10µM*.
COc1cc(C(=O)Nc2cccc(-c3nc4cc(C)ccc4o3)c2)cc(OC)c1OC was read as TSHR ag -2% and HEK293 cAMP ctrl 0%.
For COc1cccc(OC)c1OCCCc1c(C)n[nH]c1C the results were TSHR ag 4%, Luciferase inh 3%, Tau fil binding -1%, ERK AVP inh -2%, PK Bst >57 and HEK293 cAMP ctrl 0%.
`c1cncc(-c2cc(-n3ccnc3)ncn2)c1` gave Luciferase inh -3%[2.29 µM], Tau fil binding -25%, ERK AVP inh -12% and HEK293 cAMP ctrl -4%.
CCN(CC)c1ccc(-c2nn3c(-c4cccnc4)nnc3s2)cc1 was read as Luciferase inh -3%[25.5 µM] and PK Bst 5.2*.
For CC(C)=CCC/C(C)=C/C=O the results were TSHR ag -2%, Tau fil binding 9%, ERK AVP inh -24% and HEK293 cAMP ctrl 22%.
Screening O=C(c1cccc(F)c1)N1CCC2(CC1)CCN(C(c1ccccc1)c1ccccc1)CC2 returned TSHR ag inconclusive, Luciferase inh 2%[11.4 µM], Tau fil binding 2%, ERK AVP inh 1% and HEK293 cAMP ctrl inconclusive.
`O=C(c1cc2c(s1)-c1ccccc1OC2)N1CCN(c2ccccn2)CC1` gave TSHR ag inconclusive, Luciferase inh 1%, Tau fil binding 265%, ERK AVP inh 25µM* and HEK293 cAMP ctrl inconclusive.
O=c1cnc2cnc(Oc3ccccc3)nc2n1C[C@H]1CCCO1 was read as TSHR ag 9%, Luciferase inh 0%[11.4 µM], Tau fil binding -3%, ERK AVP inh 0% and HEK293 cAMP ctrl 20%.
Screening Cc1cc(C(=O)OCC(=O)N2CCOCC2)c2ccccc2n1 returned TSHR ag 2%, Luciferase inh 4%, Tau fil binding -10%, ERK AVP inh 7%, PK Bst >57 and HEK293 cAMP ctrl 0%.
`Cc1nc(NC2CCCCC2)c2nc(-c3ccccc3)n(C(C)CN(C)C)c2n1` (stereo not given) gave TSHR ag inconclusive, Tau fil binding -10%, ERK AVP inh -12% and HEK293 cAMP ctrl inconclusive.
For CCn1c2ccccc2c2nnc(SCc3ccc(C(=O)OC)o3)nc21 the results were TSHR ag inconclusive, Luciferase inh -1%, Tau fil binding 32µM*, ERK AVP inh -9%, PK Bst >57 and HEK293 cAMP ctrl inconclusive.
`Nc1nc2c(nc(Br)n2[C@@H]2O[C@H]3COP(=O)(O)O[C@@H]3[C@H]2O)c(=O)[nH]1` gave TSHR ag inconclusive, Luciferase inh -3%, Tau fil binding 7%, ERK AVP inh -6% and HEK293 cAMP ctrl inconclusive.
For COc1cc(C(=O)Nc2nc3ccccc3[nH]2)cc(OC)c1OC the results were TSHR ag 9%, Luciferase inh -20%, Tau fil binding 23%, ERK AVP inh 5% and HEK293 cAMP ctrl -4%.
`CCOc1ccc(-c2cc(CCCC(=O)NCc3ccco3)no2)cc1` gave Luciferase inh inconclusive, Tau fil binding 287%, ERK AVP inh -7% and HEK293 cAMP ctrl 25%.
For CC1OC(n2cc(F)c(=O)[nH]c2=O)C(O)C1O (stereo not given) the results were ERK AVP inh 7%.
`COc1ccc(NC(=O)N2CC[C@@]3(CCCN(C(=O)c4c(C)noc4C)C3)C2)cc1` gave TSHR ag 2%, Luciferase inh 1%[11.4 µM], Tau fil binding -5%, ERK AVP inh -5% and HEK293 cAMP ctrl 5%.
Screening COc1cc(NC(=O)C(C)C)ccc1NC(=O)c1ccco1 returned TSHR ag -3%, Luciferase inh 20µM*, Tau fil binding 1%, ERK AVP inh 0% and HEK293 cAMP ctrl 7%.
For c1ccc(-c2csc(N3CCN(c4ccccn4)CC3)n2)cc1 the results were TSHR ag 16%, Luciferase inh -20%, Tau fil binding 26%, ERK AVP inh 16µM* and HEK293 cAMP ctrl 12%.
O=C(OCc1c(Cl)nc2sccn12)c1cc2c(s1)CCCC2 was read as TSHR ag inconclusive, Luciferase inh 2%, Tau fil binding -23%, ERK AVP inh -1%, PK Bst >57 and HEK293 cAMP ctrl 13µM*.
`Cc1cc(C(=O)OCc2nnc(-c3ccccc3)o2)c(C)n1-c1ccccc1` gave TSHR ag inconclusive, Luciferase inh -3%, Tau fil binding 9%, ERK AVP inh 5%, PK Bst >57 and HEK293 cAMP ctrl 13µM*.

Screening data (PubChem)
